Key:
[1] = biological target: Mitogen-activated protein kinase 3 (Homo sapiens) (UniProt P27361); conditions: at 1 µM;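 further: values are mean percent inhibition of MAPK3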
[2] = biological target: SRSF protein kinase 3 (Homo sapiens) (UniProt Q9UPE1); conditions: at 0.1 µM
[3] = biological target: SRSF protein kinase 3 (Homo sapiens) (UniProt Q9UPE1); conditions: at 1 µM
[4] = biological target: Mitogen-activated protein kinase 14 (Homo sapiens) (UniProt Q16539); conditions: at 0.1 µM
[5] = biological target: Mitogen-activated protein kinase 14 (Homo sapiens) (UniProt Q16539); conditions: at 1 µM
[6] = biological target: Mitogen-activated protein kinase 11 (Homo sapiens) (UniProt Q15759); conditions: at 0.1 µM
[7] = biological target: Mitogen-activated protein kinase 11 (Homo sapiens) (UniProt Q15759); conditions: at 1 µM
[8] = biological target: T1, Mitogen-activated protein kinase 13 (Homo sapiens) (UniProt O15264); conditions: at 0.1 µM
T1 sequence (whole entry): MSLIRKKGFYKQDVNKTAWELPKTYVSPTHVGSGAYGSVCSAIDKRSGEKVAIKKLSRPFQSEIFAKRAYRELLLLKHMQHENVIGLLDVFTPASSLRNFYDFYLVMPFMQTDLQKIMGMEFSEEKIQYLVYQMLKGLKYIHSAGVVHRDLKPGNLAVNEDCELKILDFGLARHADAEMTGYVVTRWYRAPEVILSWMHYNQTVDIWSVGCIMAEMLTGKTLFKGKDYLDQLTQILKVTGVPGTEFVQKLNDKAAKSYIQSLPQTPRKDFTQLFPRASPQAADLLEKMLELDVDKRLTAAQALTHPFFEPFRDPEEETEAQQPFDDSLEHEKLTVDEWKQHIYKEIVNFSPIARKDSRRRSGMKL

[9] = biological target: T1, Mitogen-activated protein kinase 13 (Homo sapiens); conditions: at 1 µM
[10] = biological target: T2, Mitogen-activated protein kinase 12 (Homo sapiens) (UniProt P53778); conditions: at 0.1 µM
T2 sequence (whole entry): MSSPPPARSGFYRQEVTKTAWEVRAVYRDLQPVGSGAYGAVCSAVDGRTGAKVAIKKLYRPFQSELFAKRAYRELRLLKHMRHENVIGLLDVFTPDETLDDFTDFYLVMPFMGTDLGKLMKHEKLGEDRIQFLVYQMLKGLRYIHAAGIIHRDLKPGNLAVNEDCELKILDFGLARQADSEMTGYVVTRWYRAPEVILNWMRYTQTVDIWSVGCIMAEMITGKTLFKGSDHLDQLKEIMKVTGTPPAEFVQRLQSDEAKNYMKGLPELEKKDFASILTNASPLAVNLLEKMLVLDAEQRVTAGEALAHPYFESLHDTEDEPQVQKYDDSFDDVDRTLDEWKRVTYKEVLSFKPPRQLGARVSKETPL

[11] = biological target: T2, Mitogen-activated protein kinase 12 (Homo sapiens); conditions: at 1 µM
[12] = biological target: SRSF protein kinase 1 (Homo sapiens) (UniProt Q96SB4); conditions: at 0.1 µM
[13] = biological target: SRSF protein kinase 1 (Homo sapiens) (UniProt Q96SB4); conditions: at 1 µM
[14] = biological target: Phosphatidylinositol 4,5-bisphosphate 3-kinase catalytic subunit alpha isoform (Homo sapiens) (UniProt P42336); conditions: at 0.1 µM
[15] = biological target: Phosphatidylinositol 4,5-bisphosphate 3-kinase catalytic subunit alpha isoform (Homo sapiens) (UniProt P42336); conditions: at 1 µM
[16] = biological target: T3, Phosphatidylinositol 4,5-bisphosphate 3-kinase catalytic subunit delta isoform (Homo sapiens) (UniProt O00329); conditions: at 0.1 µM
T3 sequence (whole entry): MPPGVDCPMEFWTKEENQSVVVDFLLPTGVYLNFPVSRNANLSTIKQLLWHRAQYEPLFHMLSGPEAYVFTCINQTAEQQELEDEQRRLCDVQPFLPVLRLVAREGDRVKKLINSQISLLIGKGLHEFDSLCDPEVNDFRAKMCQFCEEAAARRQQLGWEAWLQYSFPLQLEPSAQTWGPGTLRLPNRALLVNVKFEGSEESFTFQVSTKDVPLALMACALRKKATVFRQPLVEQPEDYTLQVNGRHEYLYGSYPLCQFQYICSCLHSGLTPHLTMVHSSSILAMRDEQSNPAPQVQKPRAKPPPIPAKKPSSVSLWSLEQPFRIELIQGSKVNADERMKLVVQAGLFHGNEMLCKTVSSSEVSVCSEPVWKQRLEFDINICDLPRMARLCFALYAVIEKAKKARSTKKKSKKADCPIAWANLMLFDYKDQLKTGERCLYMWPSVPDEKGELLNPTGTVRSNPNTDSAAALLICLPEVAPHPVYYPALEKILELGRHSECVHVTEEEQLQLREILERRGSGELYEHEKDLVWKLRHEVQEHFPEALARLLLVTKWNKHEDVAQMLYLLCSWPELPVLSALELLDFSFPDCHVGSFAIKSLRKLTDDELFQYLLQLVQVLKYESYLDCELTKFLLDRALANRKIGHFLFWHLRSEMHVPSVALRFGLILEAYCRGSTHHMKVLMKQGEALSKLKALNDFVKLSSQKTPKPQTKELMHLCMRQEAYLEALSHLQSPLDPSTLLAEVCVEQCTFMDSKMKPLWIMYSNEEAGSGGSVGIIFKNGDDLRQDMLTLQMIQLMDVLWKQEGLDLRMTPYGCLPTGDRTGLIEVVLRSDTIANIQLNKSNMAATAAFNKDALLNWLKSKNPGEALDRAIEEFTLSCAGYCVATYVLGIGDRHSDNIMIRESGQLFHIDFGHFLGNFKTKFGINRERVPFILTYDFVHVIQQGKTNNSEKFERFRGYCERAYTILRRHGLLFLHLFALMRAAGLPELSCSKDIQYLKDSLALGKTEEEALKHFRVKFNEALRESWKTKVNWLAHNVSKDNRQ

[17] = biological target: T3, Phosphatidylinositol 4,5-bisphosphate 3-kinase catalytic subunit delta isoform (Homo sapiens); conditions: at 1 µM
[18] = biological target: Phosphatidylinositol 4-kinase beta (Homo sapiens) (UniProt Q9UBF8); conditions: at 0.1 µM
[19] = biological target: Phosphatidylinositol 4-kinase beta (Homo sapiens) (UniProt Q9UBF8); conditions: at 1 µM
[20] = biological target: Sphingosine kinase 1 (Homo sapiens) (UniProt Q9NYA1); conditions: at 0.1 µM;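 further: mean percent inhibition of SPHK1 activity, measured within the GSK PKIS screening panel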
Chain of Sphingosine kinase 1 (Homo sapiens) (Q9NYA1 whole entry): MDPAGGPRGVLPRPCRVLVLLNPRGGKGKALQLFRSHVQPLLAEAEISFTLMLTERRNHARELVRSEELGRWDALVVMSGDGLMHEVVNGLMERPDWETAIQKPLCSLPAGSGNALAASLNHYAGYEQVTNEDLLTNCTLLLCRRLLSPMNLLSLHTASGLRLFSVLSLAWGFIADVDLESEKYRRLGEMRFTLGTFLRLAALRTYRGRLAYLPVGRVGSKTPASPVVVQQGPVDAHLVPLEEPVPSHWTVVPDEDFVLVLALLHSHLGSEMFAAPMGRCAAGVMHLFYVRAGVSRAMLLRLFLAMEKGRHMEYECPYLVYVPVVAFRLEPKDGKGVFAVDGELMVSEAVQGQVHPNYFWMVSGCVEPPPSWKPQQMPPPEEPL

Chain of Phosphatidylinositol 4,5-bisphosphate 3-kinase catalytic subunit alpha isoform (Homo sapiens) (P42336 whole entry, canonical isoform): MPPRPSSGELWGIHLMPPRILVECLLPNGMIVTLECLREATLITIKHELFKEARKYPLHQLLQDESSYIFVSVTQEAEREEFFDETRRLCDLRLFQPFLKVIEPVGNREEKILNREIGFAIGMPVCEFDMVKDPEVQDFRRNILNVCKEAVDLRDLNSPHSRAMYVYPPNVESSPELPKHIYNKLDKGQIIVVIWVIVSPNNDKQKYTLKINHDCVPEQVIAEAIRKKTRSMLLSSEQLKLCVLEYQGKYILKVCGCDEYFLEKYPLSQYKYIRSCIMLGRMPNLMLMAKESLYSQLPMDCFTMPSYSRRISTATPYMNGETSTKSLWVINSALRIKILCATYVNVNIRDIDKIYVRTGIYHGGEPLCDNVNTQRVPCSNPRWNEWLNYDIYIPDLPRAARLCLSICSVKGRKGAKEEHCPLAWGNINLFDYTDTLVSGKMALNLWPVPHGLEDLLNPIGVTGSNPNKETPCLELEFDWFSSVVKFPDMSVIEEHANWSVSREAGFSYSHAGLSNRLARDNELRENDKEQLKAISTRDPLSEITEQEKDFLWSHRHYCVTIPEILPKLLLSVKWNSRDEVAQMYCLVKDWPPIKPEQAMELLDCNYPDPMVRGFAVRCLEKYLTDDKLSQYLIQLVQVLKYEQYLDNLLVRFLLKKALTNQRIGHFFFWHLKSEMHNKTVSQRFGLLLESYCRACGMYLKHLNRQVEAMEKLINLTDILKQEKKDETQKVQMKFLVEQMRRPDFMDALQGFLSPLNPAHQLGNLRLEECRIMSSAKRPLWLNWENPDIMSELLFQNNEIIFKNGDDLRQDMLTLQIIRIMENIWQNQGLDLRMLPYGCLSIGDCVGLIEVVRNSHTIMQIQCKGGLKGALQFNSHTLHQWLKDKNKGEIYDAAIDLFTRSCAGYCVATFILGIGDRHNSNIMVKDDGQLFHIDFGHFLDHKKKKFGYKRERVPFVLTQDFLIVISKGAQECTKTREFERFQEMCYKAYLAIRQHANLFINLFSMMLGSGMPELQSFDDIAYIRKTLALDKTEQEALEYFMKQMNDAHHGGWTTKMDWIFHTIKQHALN
Chain of Mitogen-activated protein kinase 11 (Homo sapiens) (Q15759 whole entry): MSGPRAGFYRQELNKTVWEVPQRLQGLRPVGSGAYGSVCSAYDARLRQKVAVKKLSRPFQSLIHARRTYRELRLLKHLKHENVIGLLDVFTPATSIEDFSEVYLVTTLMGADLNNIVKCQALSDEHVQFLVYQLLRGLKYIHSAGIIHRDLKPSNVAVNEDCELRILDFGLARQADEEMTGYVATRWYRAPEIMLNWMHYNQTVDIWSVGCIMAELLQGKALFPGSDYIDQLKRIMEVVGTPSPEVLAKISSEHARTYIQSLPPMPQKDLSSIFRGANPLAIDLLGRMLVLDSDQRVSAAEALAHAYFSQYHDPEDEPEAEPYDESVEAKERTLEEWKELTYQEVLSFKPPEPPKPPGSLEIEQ
Chain of Mitogen-activated protein kinase 14 (Homo sapiens) (Q16539 whole entry): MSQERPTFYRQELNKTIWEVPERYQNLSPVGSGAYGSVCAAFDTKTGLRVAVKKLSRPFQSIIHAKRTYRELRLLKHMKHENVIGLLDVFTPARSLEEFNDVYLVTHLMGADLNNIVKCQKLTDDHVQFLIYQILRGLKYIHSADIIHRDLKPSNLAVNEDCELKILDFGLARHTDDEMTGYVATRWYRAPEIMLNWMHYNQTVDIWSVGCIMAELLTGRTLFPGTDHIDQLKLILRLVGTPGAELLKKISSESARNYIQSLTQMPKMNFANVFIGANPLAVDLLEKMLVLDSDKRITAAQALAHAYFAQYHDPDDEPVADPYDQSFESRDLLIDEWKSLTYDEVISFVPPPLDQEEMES
Chain of Phosphatidylinositol 4-kinase beta (Homo sapiens) (Q9UBF8 2-816 limits assumed): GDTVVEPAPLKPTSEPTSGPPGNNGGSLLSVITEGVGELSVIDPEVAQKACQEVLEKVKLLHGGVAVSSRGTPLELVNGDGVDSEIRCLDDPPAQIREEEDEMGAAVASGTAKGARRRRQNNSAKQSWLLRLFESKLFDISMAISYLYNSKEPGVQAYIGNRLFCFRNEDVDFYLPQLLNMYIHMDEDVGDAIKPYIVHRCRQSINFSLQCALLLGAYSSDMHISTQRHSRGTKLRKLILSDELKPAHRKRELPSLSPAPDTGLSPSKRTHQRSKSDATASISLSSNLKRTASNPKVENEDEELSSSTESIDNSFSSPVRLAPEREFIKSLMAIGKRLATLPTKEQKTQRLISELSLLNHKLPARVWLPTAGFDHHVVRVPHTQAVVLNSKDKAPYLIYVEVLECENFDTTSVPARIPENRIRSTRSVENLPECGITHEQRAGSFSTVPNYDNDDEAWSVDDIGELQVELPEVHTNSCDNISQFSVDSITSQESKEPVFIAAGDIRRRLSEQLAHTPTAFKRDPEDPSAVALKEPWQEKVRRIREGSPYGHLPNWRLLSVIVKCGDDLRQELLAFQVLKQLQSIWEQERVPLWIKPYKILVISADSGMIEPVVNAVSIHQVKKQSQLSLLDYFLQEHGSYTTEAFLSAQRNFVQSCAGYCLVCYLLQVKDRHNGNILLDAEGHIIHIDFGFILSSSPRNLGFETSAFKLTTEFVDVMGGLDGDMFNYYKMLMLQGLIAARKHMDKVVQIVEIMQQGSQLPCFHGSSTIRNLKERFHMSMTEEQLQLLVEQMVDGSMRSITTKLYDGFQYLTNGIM
Chain of SRSF protein kinase 3 (Homo sapiens) (Q9UPE1 whole entry): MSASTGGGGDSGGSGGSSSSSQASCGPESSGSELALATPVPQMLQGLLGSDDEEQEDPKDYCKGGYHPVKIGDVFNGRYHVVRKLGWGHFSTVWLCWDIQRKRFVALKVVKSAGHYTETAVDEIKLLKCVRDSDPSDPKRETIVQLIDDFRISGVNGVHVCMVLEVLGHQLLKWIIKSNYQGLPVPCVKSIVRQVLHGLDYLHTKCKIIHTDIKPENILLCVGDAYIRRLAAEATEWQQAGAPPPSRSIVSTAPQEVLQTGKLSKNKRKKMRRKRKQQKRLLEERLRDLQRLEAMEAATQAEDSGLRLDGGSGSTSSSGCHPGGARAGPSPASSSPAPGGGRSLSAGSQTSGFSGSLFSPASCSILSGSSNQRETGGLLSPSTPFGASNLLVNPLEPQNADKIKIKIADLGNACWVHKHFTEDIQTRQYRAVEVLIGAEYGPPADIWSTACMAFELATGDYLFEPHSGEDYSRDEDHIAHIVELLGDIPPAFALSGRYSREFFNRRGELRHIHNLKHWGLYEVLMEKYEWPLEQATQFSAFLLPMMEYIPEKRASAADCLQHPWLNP
Chain of SRSF protein kinase 1 (Homo sapiens) (Q96SB4 whole entry, canonical isoform): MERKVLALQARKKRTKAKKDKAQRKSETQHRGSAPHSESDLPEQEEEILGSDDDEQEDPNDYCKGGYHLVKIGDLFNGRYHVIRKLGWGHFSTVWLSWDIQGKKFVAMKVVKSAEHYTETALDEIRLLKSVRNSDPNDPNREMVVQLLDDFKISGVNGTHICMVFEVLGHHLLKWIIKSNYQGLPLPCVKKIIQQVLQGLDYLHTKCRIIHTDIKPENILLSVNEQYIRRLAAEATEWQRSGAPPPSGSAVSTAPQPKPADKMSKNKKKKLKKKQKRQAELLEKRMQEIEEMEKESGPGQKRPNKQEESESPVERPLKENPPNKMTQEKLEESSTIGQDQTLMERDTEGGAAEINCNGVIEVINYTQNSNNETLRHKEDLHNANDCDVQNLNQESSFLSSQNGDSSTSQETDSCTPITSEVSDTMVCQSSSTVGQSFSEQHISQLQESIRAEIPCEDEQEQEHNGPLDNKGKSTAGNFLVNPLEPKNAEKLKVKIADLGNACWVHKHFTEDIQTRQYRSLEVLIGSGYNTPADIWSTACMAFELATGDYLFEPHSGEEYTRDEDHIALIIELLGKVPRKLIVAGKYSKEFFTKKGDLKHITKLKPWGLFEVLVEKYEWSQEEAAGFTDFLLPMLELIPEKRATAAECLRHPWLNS
Chain of Mitogen-activated protein kinase 3 (Homo sapiens) (P27361 whole entry): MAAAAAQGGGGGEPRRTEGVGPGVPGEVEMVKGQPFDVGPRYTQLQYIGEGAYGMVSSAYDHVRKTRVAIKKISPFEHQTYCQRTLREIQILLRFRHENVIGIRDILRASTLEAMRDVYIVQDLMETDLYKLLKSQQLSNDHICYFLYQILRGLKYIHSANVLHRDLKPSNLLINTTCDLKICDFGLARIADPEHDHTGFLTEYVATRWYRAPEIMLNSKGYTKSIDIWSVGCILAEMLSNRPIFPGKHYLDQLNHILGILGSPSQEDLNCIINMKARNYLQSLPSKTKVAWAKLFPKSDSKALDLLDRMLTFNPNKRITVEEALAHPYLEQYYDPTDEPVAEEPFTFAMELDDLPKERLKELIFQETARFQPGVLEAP

SMILES	inhibition [1] [%]	inhibition [2] [%]	inhibition [3] [%]	inhibition [4] [%]	inhibition [5] [%]	inhibition [6] [%]	inhibition [7] [%]	inhibition [8] [%]	inhibition [9] [%]	inhibition [10] [%]	inhibition [11] [%]	inhibition [12] [%]	inhibition [13] [%]	inhibition [14] [%]	inhibition [15] [%]	inhibition [16] [%]	inhibition [17] [%]	inhibition [18] [%]	inhibition [19] [%]	inhibition [20] [%]
CS(=O)(=O)Nc1cccc(-c2ccc3c(NC(=O)C4CC4)n[nH]c3c2)c1	1.38	-2.12	-0.78	-1.33	6.14	2.35	10.1	-1.65	1.02	1.49	0.75	-2.53	-4.93	-0.25	-0.59	1.13	4.97	-1.63	4.39	0.08
COc1ccc2ncnc(Nc3ccc(OCc4ccccc4)cc3)c2c1	4.61	-1.92	0.73	5.87	10.2	2.79	7.38	0.25	1.34	-0.24	1.88	-1.2	-0.4	2.14	1.05	1.99	2.84	1.57	1.15	-0.95
O=C(Nc1ccc(Oc2ccc3[nH]c(NC(=O)c4ccco4)nc3c2)cc1)Nc1cc(C(F)(F)F)ccc1F	2.24	2.34	39.6	4.66	39.4	4.14	31.7	1.18	1.53	-4.43	3.11	-0.3	5.87	-0.31	0.01	0.36	2.96	1.45	1.53	0.3
CN(C)c1cc2c(Nc3ccc4c(cnn4Cc4ccccc4)c3)ncnc2cn1	-0.93	-1.42	-0.9	5.84	8.31	2.35	4.06	0.05	2.47	1.3	1.89	-2.31	-3.59	1.32	1.28	0.82	3.28	-1.83	7.07	0.08
NC(=O)c1sc(-n2cnc3ccccc32)cc1OCc1ccccc1Br	4.22	-0.27	-0.72	8.45	23.1	1.2	4.68	4.65	5.08	3.45	5.59	-3.49	-2.38	4.02	4.31	2.31	4.24	0.67	-1.28	1.25
Oc1cccc(-c2nc(-c3ccccc3)[nH]c2-c2ccncc2)c1	5.5	1.08	12.3	34.9	71.1	10.7	47.7	1.41	3.86	-0.21	1.56	-1.52	0.98	2.99	2.95	2.01	1.67	-5.44	-3.49	1.87

From ChEMBL document CHEMBL1961873, “Compounds: GSK PKIS; Assays: Nanosyn kinase panel” (2012)
